Rows were chosen to be rich in hits. Some 2.9% of all compounds tested hit in one or more screens of this group.
dFosB activator = activators of delta FosB homodimer, primary screen, biochemical, fluorescence polarization, TAMRA-CDK5 oligo, single point; Protein FosB (Mus musculus), P13346; purified delta FosB; percent of positive-control signal above neutral wells; activation, % at 25 µM; 340,000 tested, 0.99% active;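 active = mean activation above about 17%, with every replicate also reaching it, limit read from the data, passing the limit was not always enough; inconclusive = only one of the two conditions met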
MEKK3 PB1 HTS = modulators of MEKK3-MEK5 PB1 binding, primary screen, biochemical, wildtype MEKK3, multiplex bead flow cytometry, Alexa488-MEK5; Mitogen-activated protein kinase kinase kinase 3 (Homo sapiens), Q99759; bead-based flow cytometry, Alexa488-MEK5 binding to MEKK3; actives lie on both sides; 0 = blocked by unlabeled MEK5, 100 = vehicle; binding response (% of control), % at 10 µM; 290,000 tested, 1.4% active; AID 1529, 2009;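 active = binding response more than 3 SD above or below the average of its plate-row segment, actives on both sides; inconclusive = wells at one plate position flagged as instrument error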;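 also: Alexa488 bead fluorescence after subtracting the streptavidin-only scavenger bead signal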
Target sequence (Q99759 whole entry, looked up): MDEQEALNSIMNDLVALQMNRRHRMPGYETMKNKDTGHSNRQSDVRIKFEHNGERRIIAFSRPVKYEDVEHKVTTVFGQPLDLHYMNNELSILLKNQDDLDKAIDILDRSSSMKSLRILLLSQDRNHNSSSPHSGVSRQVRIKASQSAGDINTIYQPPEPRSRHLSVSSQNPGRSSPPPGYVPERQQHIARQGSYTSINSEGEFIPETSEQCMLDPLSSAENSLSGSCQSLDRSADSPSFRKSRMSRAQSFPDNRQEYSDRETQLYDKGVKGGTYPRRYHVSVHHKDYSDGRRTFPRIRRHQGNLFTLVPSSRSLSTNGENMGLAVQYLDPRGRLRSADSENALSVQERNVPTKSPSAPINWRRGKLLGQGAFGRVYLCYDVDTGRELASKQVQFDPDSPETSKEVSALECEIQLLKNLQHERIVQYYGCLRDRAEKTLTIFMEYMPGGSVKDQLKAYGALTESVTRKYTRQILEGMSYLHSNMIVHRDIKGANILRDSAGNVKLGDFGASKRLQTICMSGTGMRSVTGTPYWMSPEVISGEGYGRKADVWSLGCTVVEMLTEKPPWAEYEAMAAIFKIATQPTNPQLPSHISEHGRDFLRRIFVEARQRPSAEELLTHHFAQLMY
MEKK2wt PB1 HTS = modulators of MEK5 binding to wildtype MEKK2, primary screen, biochemical, multiplex bead flow cytometry, Alexa488-MEK5; Mitogen-activated protein kinase kinase kinase 2 (Homo sapiens), Q9Y2U5; Alexa488-MEK5 binding to MEKK2 WT; actives lie on both sides; binding response (% of control), % at 10 µM; 290,000 tested, 1.1% active; in the data active = binding response below about 67% or above about 130%; inconclusive = no clear call, values can overlap the other calls; inactive = in between
DNA FID counter = compounds displacing fluorescent DNA intercalator, primary screen, artefact control for HCV NS3 helicase inhibitor project, biochemical, FID fluorescence. DNA fluorescent intercalator displacement. inhibition, % at 7.9 µM. 290,000 tested, 0.17% active; in the data active = inhibition above about 37%;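 also: 0% = vehicle and 100% = reference compound; higher means more ethidium bromide displaced from hairpin DNA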
MEKK2mut PB1 HTS = MEK5 binding signal on mutant MEKK2 PB1, primary screen, biochemical, multiplex bead flow cytometry, Alexa488-MEK5 | percent response, % at 10 µM | 290,000 tested, 0.35% active | Alexa488-MEK5 binding to MEKK2 mutant | AID 1530, 2009; in the data active = percent response above about 24%, passing the limit was not always enough
MEKK2wt confirm = modulators of MEK5 binding to wildtype MEKK2, confirmation, biochemical, single concentration, multiplex bead flow cytometry; shares compounds with MEKK3 PB1 HTS; Alexa488-MEK5 binding to MEKK2 WT; actives lie on both sides; binding response (% of control), % at 10 µM; 5,900 tested, 2.4% active; AID 1892, 2009; in the data active = binding response below about 16% or above about 210%; inactive = in between
MEKK2mut confirm = mutant MEKK2 PB1-MEK5 binding signal retest – biochemical, single concentration, multiplex bead flow cytometry, confirmation; shares compounds with MEKK3 PB1 HTS; Alexa488-MEK5 binding to MEKK2 mutant; percent response, % at 10 µM; 5,900 tested, 2% active; AID 1893, 2009; in the data active = percent response mostly above about 71%, no sharp cut-off; inactive = mostly below about 38%;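 also: higher means compound restores mutant binding toward wildtype level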
MEKK3-MEK5 inh = MEKK3 wild-type PB1 binding to MEK5, inhibitors, confirmation, biochemical, bead multiplex flow cytometry, single concentration, wildtype; shares compounds with MEKK3 PB1 HTS; 5,900 tested, 1.8% active; Alexa488-MEK5 binding to MEKK3; hits give low values; binding response (% of control), % at 10 µM;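 active = binding response below 72% of control, or above a set upper limit, though filed actives all read lower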;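 also: 100% = DMSO only wells and 0% = binding blocked by excess unlabeled MEK5; lower values mean stronger disruption of MEK5 binding to MEKK3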
Starred values were filed as active, the others as inactive; ? = inconclusive; . = no result shown; [ ] = another dose, or the depositor's remark.

SMILES	dFosB activator	MEKK3 PB1 HTS	MEKK2wt PB1 HTS	DNA FID counter	MEKK2mut PB1 HTS	MEKK2wt confirm	MEKK2mut confirm	MEKK3-MEK5 inh
Cc1ccc(CN2CCSc3ccc(C(=O)NC4CCN(Cc5ccccc5)CC4)cc32)cc1	43.0*	106.0	206.0*	2.2	46.0	240.0*	80.0*	110.0
NC1=NC(c2ccc(F)cc2)n2c(nc3ccccc32)N1 (stereo unspecified)	1.9	105.0	105.0	1.9	7.0	.	.	.
CSc1nc(NCCCN(C)C)c2c3c(sc2n1)CN(C)CC3	.	100.0	138.0*	41.9*	30.0*	120.0	34.0	106.0
N#Cc1cccc(NC(=O)Cn2c3[n+](c4ccc(C(F)(F)F)cc42)CCCCC3)c1	-4.4	69.0*[inhibitor]	117.0	11.4	0.0	111.0	6.0	98.0
O=C(C[n+]1ccccc1)N/N=C/c1cc(Br)cc(Br)c1O	-5.1	105.0	107.0	17.7	-2.0	.	.	.
Cc1cc(C)c2oc(C(=O)Nc3nnc(C(C)C)s3)cc(=O)c2c1	-3.7	212.0*	118.0	-8.4	2.0	79.0	-14.0	85.0
CCn1c(CCNC(=O)c2cccs2)nnc1SCC(=O)Nc1ccc(Cl)cc1	-1.1	95.0	101.0	-18.6	0.0	.	.	.
c1ccc2c(c1)Cn1nc(Cc3nc4c(s3)CCCC4)nc1-2	-2.1	104.0	103.0	-19.4	1.0	.	.	.
CCOC(=O)C1CCN(C(=O)COC(=O)C23CC4CC(CC(C4)C2)C3)CC1	-1.8	.	.	.	.	.	.	.
CN(C)CCCN1c2ccccc2Sc2ccc(C(F)(F)F)cc21	-0.1	112.0	154.0*	20.5	13.0	144.0	26.0	106.0
CCN(CC)S(=O)(=O)c1cc(C)c(C)cc1Br	0.7	61.0*[inhibitor]	71.0*[inhibitor]	-8.9	-4.0	103.0	3.0	103.0
COCCN1C(=O)/C(=C/c2ccc(N3CCCC3)cc2C)SC1=S	-2.7	59.0	20.0*[inhibitor]	-2.8	-36.0	24.0	-33.0	56.0*
O=C(CCc1c[nH]c2ccccc12)OCc1ccc(Br)cc1	1.6	97.0	99.0	-10.9	-3.0	.	.	.
CC(Nc1ccc(N2CCOCC2)cc1)C(=O)N1c2ccccc2CC1C (stereo unspecified)	-12.6	101.0	100.0	-20.5	0.0	.	.	.
CC(C)=CCc1c(O)cc(O)c2c(=O)c3c(CC=C(C)C)c(O)ccc3oc12	.	104.0	137.0*	.	8.0	107.0	3.0	98.0
CN(C)S(=O)(=O)c1cccc(NC(=S)Nc2ccc(Cl)cc2Cl)c1	-5.0	105.0	106.0	-4.4	1.0	.	.	.
CN(C)CCCN(CCCNC(=O)/C=N/O)Cc1ccccc1	5.2	112.0	179.0*	1.2	80.0*	127.0	28.0	116.0
N=C1S/C(=C\c2ccccc2)C(=O)N1c1ccc(F)cc1	3.5	138.0*	111.0	1.5	1.0	99.0	-5.0	97.0
Cc1ccc(OCc2cc(C(=O)N3CCc4[nH]cnc4C3c3ccccn3)no2)cc1C (stereo unspecified)	-8.1	98.0	100.0	-16.4	0.0	.	.	.
CCC(C)(C)NC(=O)c1cc([N+](=O)[O-])ccc1N1CCOCC1	2.3	157.0*	113.0	-4.1	1.0	100.0	-7.0	100.0
O=C(CSc1nnc(-c2ccco2)o1)N1CCN(c2ccccc2)CC1	-3.6	136.0*	122.0	-18.2	5.0	106.0	2.0	106.0

Assay outcomes: PubChem, several laboratories
